According to PubChem BioAssay AID1159580 (chemical genetic matrix, 2015):
Among all 5,500 compounds or so, about 2,000 (36%) were called active. Not shown: some 18% with an inconclusive outcome. No stated cut-off is given here; in the data, active means normalized growth mostly below about 0.91 (no sharp cut-off); inconclusive means no clear call, values can overlap the other calls; inactive means mostly above about 0.92. The list shows a part of the results.

Experiment: chemical genetic growth profiling, strain panel (AID 1159580);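 further: tested at 20 µM; growth read once vehicle control cultures reached saturation at 30 °C; 1 = growth at the plate median or of vehicle wells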
Details: growth OD

Measured: normalized growth

Nc1ccc(S(=O)(=O)Nc2nccs2)cc1
inactive: S. cerevisiae deletion strains, locus YJR075W, strain HOC1, stronger effect = lower value 1.01 | S. cerevisiae deletion strains, locus YKL009W, strain mrt4, stronger effect = lower value 0.999 | S. cerevisiae deletion strains, locus YKL068W, stronger effect = lower value 0.99 | S. cerevisiae deletion strains, locus YKL085W, strain MDH1 (second series), stronger effect = lower value 0.99 | S. cerevisiae deletion strains, locus YKL085W, strain MDH1, stronger effect = lower value 0.99 | S. cerevisiae deletion strains, locus YKL160W, strain elf1, stronger effect = lower value 1.02 | S. cerevisiae deletion strains, locus YKL190W, strain CNB1, stronger effect = lower value 1.01 | S. cerevisiae deletion strains, locus YKR001C, strain vps1, stronger effect = lower value 1.02 | S. cerevisiae deletion strains, locus YKR026C, strain gcn3, stronger effect = lower value 1.01 | S. cerevisiae deletion strains, locus YKR091W, strain srl3, stronger effect = lower value 1.01 | S. cerevisiae deletion strains, locus YLL001W, strain dnm1, stronger effect = lower value 1.02 | S. cerevisiae deletion strains, locus YLL026W, stronger effect = lower value 1.02 | S. cerevisiae deletion strains, locus YLL041C, strain sdh2, stronger effect = lower value 1.01 | S. cerevisiae deletion strains, locus YLR027C, strain aat2, stronger effect = lower value 1.02 | S. cerevisiae deletion strains, locus YLR039C, strain RIC1, stronger effect = lower value 1.04 | S. cerevisiae deletion strains, locus YLR058C, strain SHM2, stronger effect = lower value 1.01 | S. cerevisiae deletion strains, locus YLR102C, strain apc9, stronger effect = lower value 0.995 | S. cerevisiae deletion strains, locus YLR113W, strain HOG1, stronger effect = lower value 1.02 | S. cerevisiae deletion strains, locus YLR221C, strain rsa3, stronger effect = lower value 1 | S. cerevisiae deletion strains, locus YLR258W, strain gsy2, stronger effect = lower value 1.01 | S. cerevisiae deletion strains, locus YLR262C, strain YPT6 (second series), stronger effect = lower value 1.03 | S. cerevisiae deletion strains, locus YLR262C, strain YPT6, stronger effect = lower value 1.05 | S. cerevisiae deletion strains, locus YLR268W, strain sec22, stronger effect = lower value 0.948 | S. cerevisiae deletion strains, locus YLR320W, strain mms22, stronger effect = lower value 0.992 | S. cerevisiae deletion strains, locus YLR330W, strain CHS5, stronger effect = lower value 1.01 | S. cerevisiae deletion strains, locus YLR342W, strain FKS1 (second series), stronger effect = lower value 1.03 | S. cerevisiae deletion strains, locus YLR342W, strain FKS1, stronger effect = lower value 1.01 | S. cerevisiae deletion strains, locus YLR357W, strain rsc2, stronger effect = lower value 1.02 | S. cerevisiae deletion strains, locus YLR370C, strain arc18, stronger effect = lower value 1.02 | S. cerevisiae deletion strains, locus YLR371W, strain rom2, stronger effect = lower value 0.996 | S. cerevisiae deletion strains, locus YLR384C, strain iki3, stronger effect = lower value 1.02 | S. cerevisiae deletion strains, locus YLR418C, strain cdc73, stronger effect = lower value 0.997 | S. cerevisiae deletion strains, locus YML016C, strain PPZ1, stronger effect = lower value 1.01 | S. cerevisiae deletion strains, locus YML032C, strain rad52, stronger effect = lower value 0.98 | S. cerevisiae deletion strains, locus YML120C, strain ndi1, stronger effect = lower value 1.02 | S. cerevisiae deletion strains, locus YML124C, strain tub3, stronger effect = lower value 0.997 | S. cerevisiae deletion strains, locus YMR058W, strain fet3, stronger effect = lower value 1.02 | S. cerevisiae deletion strains, locus YMR078C, strain ctf18, stronger effect = lower value 0.994 | S. cerevisiae deletion strains, locus YMR125W, strain sto1, stronger effect = lower value 1 | S. cerevisiae deletion strains, locus YMR129W, stronger effect = lower value 1.01 | S. cerevisiae deletion strains, locus YMR205C, strain PFK2, stronger effect = lower value 1 | S. cerevisiae deletion strains, locus YMR223W, strain ubp8, stronger effect = lower value 1.01 | S. cerevisiae deletion strains, locus YMR231W, strain pep5, stronger effect = lower value 1.01 | S. cerevisiae deletion strains, locus YMR263W, strain SAP30, stronger effect = lower value 1.01 | S. cerevisiae deletion strains, locus YMR307W, strain GAS1, stronger effect = lower value 0.995 | S. cerevisiae deletion strains, locus YNL067W, strain RPL9B, stronger effect = lower value 1.02 | S. cerevisiae deletion strains, locus YNL071W, strain lat1, stronger effect = lower value 1.01 | S. cerevisiae deletion strains, locus YNL128W, strain TEP1, stronger effect = lower value 1.01 | S. cerevisiae deletion strains, locus YNL153C, strain GIM3, stronger effect = lower value 1 | S. cerevisiae deletion strains, locus YNL183C, strain NPR1, stronger effect = lower value 0.948 | S. cerevisiae deletion strains, locus YNL209W, strain ssb2, stronger effect = lower value 1.02 | S. cerevisiae deletion strains, locus YNL233W, strain BNI4, stronger effect = lower value 0.99 | S. cerevisiae deletion strains, locus YNL248C, strain rpa49, stronger effect = lower value 0.998 | S. cerevisiae deletion strains, locus YNL250W, strain rad50, stronger effect = lower value 0.989 | S. cerevisiae deletion strains, locus YNL271C, strain bni1, stronger effect = lower value 0.992 | S. cerevisiae deletion strains, locus YNL298W, strain CLA4, stronger effect = lower value 1 | S. cerevisiae deletion strains, locus YNL307C, strain MCK1, stronger effect = lower value 0.995 | S. cerevisiae deletion strains, locus YNL322C, strain KRE1 (second series), stronger effect = lower value 1.02 | S. cerevisiae deletion strains, locus YNL322C, strain KRE1, stronger effect = lower value 1.01 | S. cerevisiae deletion strains, locus YNR049C, strain mso1, stronger effect = lower value 1.01 | S. cerevisiae deletion strains, locus YNR052C, strain pop2, stronger effect = lower value 1 | S. cerevisiae deletion strains, locus YOL006C, strain TOP1, stronger effect = lower value 1.01 | S. cerevisiae deletion strains, locus YOL012C, strain htz1 1.03 | S. cerevisiae deletion strains, locus YOL147C, strain pex11, stronger effect = lower value 0.992 | S. cerevisiae deletion strains, locus YOR001W, strain rrp6, stronger effect = lower value 1.03 | S. cerevisiae deletion strains, locus YOR061W, strain CKA2, stronger effect = lower value 1.01 | S. cerevisiae deletion strains, locus YOR069W, strain VPS5, stronger effect = lower value 1.01 | S. cerevisiae deletion strains, locus YOR070C, strain gyp1, stronger effect = lower value 1 | S. cerevisiae deletion strains, locus YOR080W, strain dia2, stronger effect = lower value 1.01 | S. cerevisiae deletion strains, locus YOR083W, strain WHI5, stronger effect = lower value 0.98 | S. cerevisiae deletion strains, locus YOR106W, strain vam3, stronger effect = lower value 1.04 | S. cerevisiae deletion strains, locus YOR136W, strain idh2, stronger effect = lower value 0.993 | S. cerevisiae deletion strains, locus YOR144C, strain elg1, stronger effect = lower value 1 | S. cerevisiae deletion strains, locus YOR184W, strain ser1, stronger effect = lower value 1 | S. cerevisiae deletion strains, locus YOR231W, strain MKK1, stronger effect = lower value 1.05 | S. cerevisiae deletion strains, locus YOR265W, strain rbl2, stronger effect = lower value 1.02 | S. cerevisiae deletion strains, locus YOR270C, strain vph1, stronger effect = lower value 1.03 | S. cerevisiae deletion strains, locus YOR290C, strain snf2, stronger effect = lower value 0.997 | S. cerevisiae deletion strains, locus YOR316C, strain cot1, stronger effect = lower value 0.999 | S. cerevisiae deletion strains, locus YPL051W, strain arl3, stronger effect = lower value 1.02 | S. cerevisiae deletion strains, locus YPL055C, strain LGE1, stronger effect = lower value 1.02 | S. cerevisiae deletion strains, locus YPL078C, strain atp4, stronger effect = lower value 1.02 | S. cerevisiae deletion strains, locus YPL106C, strain sse1, stronger effect = lower value 1.03 | S. cerevisiae deletion strains, locus YPL240C, strain hsp82, stronger effect = lower value 1.03 | S. cerevisiae deletion strains, locus YPL241C, strain CIN2, stronger effect = lower value 1.01 | S. cerevisiae deletion strains, locus YPL256C, strain CLN2, stronger effect = lower value 1.02 | S. cerevisiae deletion strains, locus YPR119W, strain clb2, stronger effect = lower value 0.992 | S. cerevisiae deletion strains, locus YPR141C, strain kar3, stronger effect = lower value 0.996 | S. cerevisiae deletion strains, locus YPR163C, strain tif3, stronger effect = lower value 1 | S. cerevisiae deletion strains, locus YPR167C, strain met16, stronger effect = lower value 1 | S. cerevisiae deletion strains, strain wtn01, stronger effect = lower value 0.997 | S. cerevisiae strains, strain wild type, stronger effect = lower value 0.997
